This note sets out measurements from the supplement of paper PMC13094657.

± gives the standard deviation of the averaged measurements.

Assay [1] deals with MDA-MB-231. Nature of the assay: cell viability relative to vehicle unstimulated control (fraction); higher = more viable cells. The conditions noted are these: pre-treatment time: 18 h then 24 h IFNg/TNF.
Assay [2] relates to MDA-MB-231. Description: kynurenine production, fold change vs DMSO IFNg/TNF control; higher = more kynurenine produced (less inhibition). The conditions noted are these: pre-treatment time: 18 h then 24 h IFNg/TNF. In short, it runs like this:
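Fold change over cytokine-stimulated vehicle wells on the same plate is the measure used for kynurenine production, averaged across duplicate plates in the first screening round. MDA-MB-231 cells, seeded 24 h beforehand at 7 × 10^4/well in 96-well plates, were pre-treated 18 h with each natural product in 0.1% DMSO and stimulated 24 h at 37°C with IFNγ (1 U/ml) and TNF (6.25 ng/ml). Supernatants were read at 492 nm following trichloroacetic acid and p-dimethylaminobenzaldehyde treatment, against 0–100 μM standards.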
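Wherever cell viability relative to vehicle unstimulated control is given: viability of the cells left after supernatant collection, read with Deep Blue dye added for 4 h, as absorbance at 570 nm minus 600 nm.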

For the compound `C/C(=C\C(=O)CC(C)C(=O)O)[C@H]1C[C@H](O)[C@@]2(C)C3=C(C(=O)C[C@]12C)[C@@]1(C)CCC(=O)C(C)(C)[C@@H]1C[C@@H]3O` (some centres not stated) [Ganoderenic acid A] (compound dose: 10 uM), the cell viability in the assay on MDA-MB-231 [1] was 1.03 ± 0.068. In the assay with MDA-MB-231 [2], the kynurenine production was 0.817 ± 0.31.

In the case of `C=C(C)C(=O)O[C@H]1CC2=C[C@@H](C/C(C)=C/[C@H]3OC(=O)C(=C)[C@H]13)OC2=O` [Deoxyelephantopin] (compound dose: 10 uM), in the assay on MDA-MB-231 [1], the cell viability was determined as 0.768 ± 0.041. The kynurenine production with MDA-MB-231 [2] was determined as 0.117 ± 0.06.

`CC(C)=CCC[C@](C)(O[C@@H]1O[C@H](CO)[C@@H](O)[C@H](O)[C@H]1O)[C@H]1CC[C@]2(C)[C@@H]1[C@H](O)C[C@@H]1[C@@]3(C)CC[C@H](O)C(C)(C)[C@@H]3[C@@H](O)C[C@]12C` [Ginsenoside F1] (compound dose: 10 uM): the cell viability in the assay on MDA-MB-231 [1] worked out at 0.982 ± 0.05. The kynurenine production in the assay on MDA-MB-231 [2] amounted to 1.13 ± 0.066.

For the compound `C[C@@H]1O[C@@H](O[C@H]2[C@H](O)[C@@H](O)[C@H](OC[C@H]3O[C@@H](OC(=O)[C@]45CCC(C)(C)C[C@H]4C4=CC[C@@H]6[C@@]7(C)CC[C@H](O[C@@H]8OC[C@H](O)[C@H](O)[C@H]8O)[C@@](C)(CO)[C@@H]7CC[C@@]6(C)[C@]4(C)CC5)[C@H](O)[C@@H](O)[C@@H]3O)O[C@@H]2CO)[C@H](O)[C@H](O)[C@H]1O` [Cauloside D] (compound dose: 10 uM), the cell viability with MDA-MB-231 [1] is 0.997 ± 0.083. Further, the kynurenine production in the assay with MDA-MB-231 [2] was 1.23 ± 0.19.

Consider `C=C1C[C@@]23CC[C@H]4[C@@](C)(CCC[C@@]4(C)C(=O)O[C@@H]4O[C@H](CO)[C@@H](O)[C@H](O)[C@H]4O)[C@@H]2CC[C@]1(O[C@@H]1O[C@H](CO)[C@@H](O)[C@H](O)[C@H]1O)C3` [Rubusoside] (compound dose: 10 uM), for which the cell viability with MDA-MB-231 [1] is 1.07 ± 0.02. In addition, the kynurenine production with MDA-MB-231 [2] was 0.88 ± 0.065.

Take `C=C1C(=O)[C@@]23[C@@H]4OC5O[C@@]2(O)[C@@H](O)[C@@H]2C(C)(C)CC[C@@H](O)[C@]52[C@@H]3CC[C@@H]14` [Ponicidin] (compound dose: 10 uM): the cell viability in the assay on MDA-MB-231 [1] was 0.9 ± 0.21. The kynurenine production with MDA-MB-231 [2] was 0.404 ± 0.15.

As for `CCCCCCCCCCCCCC(=O)O[C@@]12[C@H](O)[C@@H](C)[C@@]3(O)[C@@H](C=C(CO)C[C@]4(O)C(=O)C(C)=C[C@@H]34)[C@H]1C2(C)C` [Phorbol 13-myristate] (compound dose: 10 uM), in the assay with MDA-MB-231 [1], the cell viability worked out at 1.03 ± 0.065. The kynurenine production in the assay with MDA-MB-231 [2] was found to be 0.635 ± 0.081.

For the compound `C=C1C(=O)O[C@@H]2CC(C)=C([C@@H](C)CCCOC(C)=O)[C@@H](O)[C@H]12` [Inulicin] (compound dose: 10 uM), in the assay with MDA-MB-231 [1], the cell viability was determined as 0.912 ± 0.096. In addition, the kynurenine production in the assay on MDA-MB-231 [2] was 1.16 ± 0.15.

With `C[C@@H]1O[C@@H](OC[C@H]2O[C@@H](Oc3c(-c4ccc(O)c(O)c4)oc4cc(O)cc(O)c4c3=O)[C@H](O)[C@@H](O)[C@@H]2O)[C@H](O)[C@H](O)[C@H]1O` [Rutin] (compound dose: 10 uM), in the assay with MDA-MB-231 [1], the cell viability is 0.867. Moreover, the kynurenine production with MDA-MB-231 [2] was determined as 0.755 ± 0.058.

For the compound `CC1(C)C(O[C@@H]2OC[C@@H](O)[C@H](O)[C@H]2O)CC[C@]23CC24CC[C@]2(C)[C@@H]([C@@]5(C)CC[C@@H](C(C)(C)O)O5)[C@H](O)C[C@@]2(C)C4C[C@@H](O[C@@H]2O[C@H](CO)[C@@H](O)[C@H](O)[C@H]2O)C13` (some centres not stated) [Astragaloside IV] (compound dose: 10 uM), in the assay on MDA-MB-231 [1], the cell viability amounted to 1.05 ± 0.022. In addition, the kynurenine production in the assay on MDA-MB-231 [2] stood at 0.878 ± 0.068.

Take `C[C@H](CC(=O)C[C@@H](C)[C@H]1C[C@H](O)[C@@]2(C)C3=C(C(=O)C[C@]12C)[C@@]1(C)CCC(=O)C(C)(C)[C@@H]1C[C@@H]3O)C(=O)O` [Ganoderic acid A] (compound dose: 10 uM): the cell viability in the assay on MDA-MB-231 [1] was found to be 0.889 ± 0.073. In the assay with MDA-MB-231 [2], the kynurenine production amounted to 0.857 ± 0.073.

As to `C=C[C@@](C)(/C=C/c1ccc(O)cc1)CCC=C(C)C` [Bakuchiol] (compound dose: 10 uM), the cell viability in the assay with MDA-MB-231 [1] amounted to 0.95 ± 0.037. For the same compound, the kynurenine production in the assay on MDA-MB-231 [2] was determined as 0.736 ± 0.018.

With `O=C(O)C1=CO[C@@H](O[C@@H]2O[C@H](CO)[C@@H](O)[C@H](O)[C@H]2O)[C@H]2[C@@H]1C=C[C@]2(O)CO` [Monotropein] (compound dose: 10 uM), in the assay with MDA-MB-231 [1], the cell viability is 0.866 ± 0.046. Besides, in the assay with MDA-MB-231 [2], the kynurenine production was 0.846 ± 0.13.

With `C/C=C(/C)C(=O)O[C@H]1[C@H](OC(C)=O)[C@]2(CO)[C@H](O)C[C@]3(C)C(=CC[C@@H]4[C@@]5(C)CC[C@H](O[C@@H]6O[C@H](C(=O)O)[C@@H](O[C@@H]7O[C@H](CO)[C@@H](O)[C@H](O)[C@H]7O)[C@H](O)[C@H]6O[C@@H]6O[C@H](CO)[C@@H](O)[C@H](O)[C@H]6O)[C@](C)(CO)[C@@H]5CC[C@]43C)[C@@H]2CC1(C)C` [Escin IB] (compound dose: 10 uM), the cell viability with MDA-MB-231 [1] amounted to 0.915 ± 0.022. In addition, in the assay with MDA-MB-231 [2], the kynurenine production is 0.801 ± 0.012.

Consider `COC(=O)[C@]12OC[C@]34[C@H]([C@@H](O)[C@@H]1O)[C@@]1(C)CC(=O)C(O)=C(C)[C@@H]1C[C@H]3OC(=O)[C@H](OC(=O)C=C(C)C)[C@@H]24` [Brusatol] (compound dose: 10 uM), for which, in the assay with MDA-MB-231 [1], the cell viability is 0.432 ± 0.034. Moreover, in the assay on MDA-MB-231 [2], the kynurenine production was determined as 0.1176 ± 0.00049.

With `CC(=O)OC1C2C(OC(=O)c3ccccc3)C(C)CC2(OC(C)=O)C(=O)C(C)=CC2C(CCC13CO3)C2(C)C` (configuration not stated) [Euphorbia factor L25] (compound dose: 10 uM), the cell viability in the assay with MDA-MB-231 [1] was found to be 1.057 ± 0.0038. For the same compound, the kynurenine production in the assay on MDA-MB-231 [2] was found to be 0.911 ± 0.07.
